Source: PubChem
This is a sample that favours compounds with a hit; in the whole collection about 18% have one here.
KAT2A inh: GCN5L2 (KAT2A) acetyltransferase inhibition; GCN5L2 HAT assay, ThioGlo1 CoA-SH fluorescence; Potency, µM (highest dose often 58.9 µM), for the others: at the highest dose activity change, negative = inhibition, most hits filed as inhibitors; actives 0.21% (n = 390,000); AID 504327
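Preincubate 20nM GCN5L2 with compound 15 min, RT → add 50uM ThioGlo1 + 75uM H3(1-25) + 70uM acetyl-CoA → read fluorescence 0 and 20 min. Primary qHTS; fluorescent artifacts likely.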
TDP1 inh: inhibitors of human tyrosyl-DNA phosphodiesterase TDP1 | Q9NUW8 | recombinant TDP1, AlphaScreen DNA substrate cleavage | Potency, µM (doses to about 130 µM), without a hit: at the highest dose activity change, negative = inhibition, hits mostly inhibitors | actives 0.28% (n = 350,000) | AID 485290; further: nearly all actives have a fitted effect of over 40% in size
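Enzyme-compound mixtures sat 15 min at room temperature, followed by a 5 min reaction with 15 nM final substrate and 10 min with AlphaScreen beads. Recombinant human Tdp1 was used at 1 nM final.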
VDR inh: vitamin D3 receptor (human) inhibition; VDR-SRC2-3 peptide fluorescence polarization, 2 h; actives 0.93% (n = 400,000); AID 504847; Potency, µM, for the others: max response, negative = inhibition, actives largely listed as inhibitors; P11473
Target sequence (P11473 whole entry, looked up): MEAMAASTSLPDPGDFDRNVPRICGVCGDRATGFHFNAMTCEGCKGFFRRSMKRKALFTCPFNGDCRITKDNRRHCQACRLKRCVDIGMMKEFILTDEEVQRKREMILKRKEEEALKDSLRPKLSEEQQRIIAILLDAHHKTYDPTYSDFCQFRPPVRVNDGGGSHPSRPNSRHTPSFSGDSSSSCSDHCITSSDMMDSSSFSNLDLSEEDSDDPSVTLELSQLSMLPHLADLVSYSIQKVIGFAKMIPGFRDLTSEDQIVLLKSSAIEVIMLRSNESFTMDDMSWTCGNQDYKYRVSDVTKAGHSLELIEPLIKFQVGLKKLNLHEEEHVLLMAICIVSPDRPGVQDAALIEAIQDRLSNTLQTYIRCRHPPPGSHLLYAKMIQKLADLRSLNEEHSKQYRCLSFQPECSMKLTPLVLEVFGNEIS
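The screen uses fluorescence polarization to detect compounds that interfere with recruitment of the SRC2-3 coactivator peptide to VDR; plates are read after 2 h at room temperature.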
PLK1 PBD block: PLK1 (human) polo-box domain binding inhibition; Plk1 PBD binding of FITC phosphopeptide, fluorescence polarization; actives 2.8% (n = 360,000); Potency, µM, for the others: max response, negative = inhibition, usual class: inhibitors; P53350; further: series mostly up to about 57 µM; nearly all actives have a fitted effect of over 65% in size
TDP1 cell noCPT: qHTS for Inhibitors of human tyrosyl-DNA phosphodiesterase 1 (TDP1): qHTS in cells in absence of CPT. actives 15% (n = 420,000). Potency, µM (doses to about 46.2 µM), for the others: top-dose activity change, negative = growth inhibition, hits mostly inhibitors. DT40 Tdp1-/- hTDP1 cells, no CPT, ATP luminescence, 48 h. AID 686978, 2013; further: nearly all actives have a fitted effect of over 55% in size
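Growth kinetics read by CellTiter-Glo luminescence after ≥48 hr at 37 °C. Cells: DT40 Tdp1-/- stably carrying human TDP1, 400 per well, compound exposure in the absence of CPT (DMSO vehicle).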
TDP1 cell CPT: growth inhibition of DT40 Tdp1-/-;hTDP1 cells with camptothecin (screen for TDP1 inhibitors); chicken DT40 Tdp1-/-;hTDP1 cells + 20 nM CPT, ATP luminescence, 48 h; AID 686979; Potency, µM (doses to about 46.2 µM), without a hit: at the highest dose activity change, negative = growth inhibition, hits mostly inhibitors; actives 12% (n = 420,000); further: nearly all actives have a fitted effect of over 55% in size
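Chicken DT40 Tdp1-/- cells stably complemented with human TDP1 were seeded at 400 cells/well in medium containing 20 nM camptothecin, exposed to pin-transferred compounds, and grown at 37 °C for at least 48 hr. Viability was read as ATP luminescence.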
Numbers without * were called inactive; u = inconclusive; x = no result shown; ! = not confirmed by another sample; [ ] = another dose, or the depositor's remark. The call rests on the fitted dose curve; in most records, active means well fitted curve in the direction sought with a large enough effect; inconclusive means small, poorly fitted or top-dose-only effect, or another doubt; inactive means no such curve, though single readings can be large; an effect the other way counts as inactive or inconclusive. On the % scale 0 is the no-effect control and ±100 the full control effect; potency means the concentration at half of the fitted maximal effect.

SMILES	KAT2A inh	TDP1 inh	VDR inh	PLK1 PBD block	TDP1 cell noCPT	TDP1 cell CPT
COC(=O)c1[nH]c2c(c1C)C(=O)CC(c1ccccc1)C2 (stereo not drawn)	-6%	1%	-15%	-14%	1.3µM*	1.3µM*
CCCNC(=O)CSc1nnc(-c2ccco2)n1C	-6%	3%	-15%	2.7µM*	13µM*	23µM*
COc1ccc(NC(=O)C(c2ccc(OC)cc2)n2c(=O)c(-c3cc4ccccc4[nH]3)nc3ccccc32)cc1 (stereo not drawn)	x	x	x	0%	13µM*	16µM*
CCC1CN(C(=O)N2CCC(C(=O)NCc3ccco3)CC2)c2cc(C)ccc2O1 (stereo not drawn)	1%	6%	-12%	-9%	18µM*!	u
COc1ccc(-c2cc3ccc(O)c(CN4CCCC(C)C4)c3oc2=O)cc1OC (stereo not drawn)	-26%	4%	9%	x	x	x
Cc1ccc(S(=O)(=O)c2nnn3c2nc(N2CCOCC2)c2ccccc23)c(C)c1	-10%	15%	1%	-6%	u	u
O=C(Nc1ccccc1)N1CC=C(c2ccc(F)cc2)CC1	-2%	-6%	1%	-12%	13µM*	u
COc1ccc2[nH]cc(CCNc3ccnc(-c4ccc(C(=O)N(C)C)cc4)n3)c2c1	-13%	x	-14%	x	12µM*	12µM*
O=C(CSc1nc(-c2ccccc2)nc2ccc(F)cc12)Nc1cccc(C(=O)O)c1	18%	79µM*	-5%	-26%	-16%	-13%
O=C(Nc1ccc(S(=O)(=O)C(F)F)cc1)c1cccc(S(=O)(=O)N2CCOCC2)c1	-12%	3%	-6%	-9%	15µM*	u
COc1ccc(Cn2ncc3c4sc(C)cc4n(C)c3c2=O)cc1F	x	-3%	x	x	x	x
Cc1cc(C)c2nc(N(CCN(C)C)C(=O)c3ccc4ccccc4c3)sc2c1	-7%	15%	3%	-9%	13µM*	16µM*
COc1cc(=O)n2c(c1C(=O)NCc1ccco1)CCN(Cc1cccc(Cl)c1)CC2	x	x	x	x	-26%	14%[9.04 µM]
CC1=C(C(=O)Nc2ccc(C)cc2C)C(CC(C)C)n2nc(SCc3ccccc3C)nc2N1 (stereo not drawn)	-5%	2%[12.3 µM]	14%	x	12µM*	10µM*
CCOC(=O)CNC(=O)N1CCc2cc(S(=O)(=O)N3CCC(C)CC3)ccc21	-3%	0%	9%	x	-28%	u
Cc1nn(C(C)C(=O)NCCCN2CCCCCC2)c(=O)c2c1sc1ccccc12 (stereo not drawn)	-4%	4%	-20%	27µM*	u	u
OCc1ccc2c(c1)c(-c1ccc3c(c1)OCCO3)c(-c1ccccc1)n2-c1ccccc1	-23%	6%	-18%	-1%	23µM*	18µM*
Cc1ccc(NC(=S)N(CCC(C)C)C(C)c2ccncc2)c(Cl)c1 (stereo not drawn)	-13%	0%	-14%	-8%	u	-30%
O=C(c1ccsc1)N1CCCC(N2CCN(c3cccc(C(F)(F)F)c3)CC2)C1 (stereo not drawn)	-4%	5%	-6%	-2%	u	u
COc1ccc(-c2cc(C(=O)Nc3nc4c(C)cccc4s3)c3ccccc3n2)cc1OC	-5%	6%	3%	-9%	21µM*	16µM*
CC(=O)N1CCN(c2ccc(NC(=O)c3ccc4c(c3)OCCO4)cc2)CC1	-3%	9%	-24%	-12%	-18%	-21%
O=C(NC1CCCCC1)c1ccc2c(c1)N(Cc1ccccc1Cl)C(=O)c1ccccc1S2	1%	-5%	14%	x	u	-20%
Cc1ccc2nc(NC(=O)c3ccccn3)sc2c1	-5%	8%	-10%	-3%	6.5µM*	4.6µM*
CC(C)NC(=O)C1CCN(C(=O)c2cc3sccc3n2Cc2ccc(Cl)cc2)CC1	-6%	8%	-3%	x	1.5µM*	1.6µM*
CCOc1ccccc1NC(=O)Cn1c(=O)n(CCCC(=O)NCCOC)c(=O)c2cc(OC)c(OC)cc21	-11%	-3%	-12%	x	-17%	5%
SMILES	KAT2A inh	TDP1 inh	VDR inh	PLK1 PBD block	TDP1 cell noCPT	TDP1 cell CPT
CC1CCCN(c2nc(-c3cccnc3)nc3scc(-c4ccccc4)c23)C1 (stereo not drawn)	-23%	-3%	-10%	19%	18µM*	u
CCOC(=O)c1c(C)[nH]c(C)c1S(=O)(=O)N1CCOCC1	-1%	-3%	-5%	-9%	11%	8%
CC(C)c1ccc(NC(=S)NNC(=O)c2cccs2)cc1	-27%	8%	-19%	-16%	0%	7%
CCn1nc(C)c(/C=N/NC(=O)Cn2nccc2C)c1C	-2%	3%	1%	u	-1%	-16%
Cc1cc(C)n(-c2ccc(C(=O)Nc3cccc(S(=O)(=O)N(C)C)c3)cc2)n1	-9%	2%	16%	4%	1.6µM*	1.8µM*
O=C(CSc1n[nH]c(-c2ccccc2O)n1)N1CCCc2ccccc21	-15%	10%	-2%	-6%	21µM*	u
O=C(Cn1cnc2sc(-c3ccccc3)cc2c1=O)N1CCOCC1	-3%	3%	-17%	-12%	-4%	-24%
Cc1ccc(-c2nc3ccccc3s2)cc1NC(=S)NC(=O)/C=C/c1ccco1	-10%	4%	u	-21%	13µM*	u
CCOC(=O)c1sc(NC(=O)CSc2nnc(-c3ccco3)n2CC)c(C(=O)OCC)c1C	-13%	3%	20%	-16%	u	u
CC(C)c1ccc2oc(-c3ccc(NC(=O)c4cccc(Br)c4)cc3)nc2c1	-7%	5%[12.3 µM]	16%	x	u	u
CCOC(=O)[C@]12CCCC=C1N(Cc1ccc3c(c1)OCO3)C(=O)[C@H](CC(=O)N1CCCCC1)C2	x	x	x	-14%	15µM*	13µM*
CC(C)(C)NCc1cc(Br)ccc1OCc1cccs1	-12%	-3%	5%	2%	u	u
CCOC(=O)c1ccc2c(c1)N(Cc1ccc(F)cc1Cl)C(=O)c1ccccc1S2	-6%	0%	2%	x	u	u
O=C(Nc1ccc(Cl)c(Cl)c1)Nc1nccs1	2%	x	3%	-8%	0.82µM*	2.1µM*
CC1=NN(C(=O)c2cccc(Cn3nc(C)c([N+](=O)[O-])c3C)c2)C(O)(C(F)(F)F)C1 (stereo not drawn)	-5%	7%	-10%	-5%	u	-11%
CC1Cc2ccccc2N1Cc1cc(=O)c(OCC(=O)Nc2ccccc2)co1 (stereo not drawn)	-14%	x	3%	-3%	u	u
